# Source: PubChem (National Center for Advancing Translational Sciences (NCATS))
# This is a sample that favours compounds with a hit; in the whole collection about 4.1% have one here.
# AmpC no deterg: AmpC beta-lactamase inhibition without detergent. P00811. AmpC nitrocefin hydrolysis, absorbance 480 nm, 0.0001% Triton. Potency, µM (series often up to 57.1 µM), usual class: inhibitors. 0.52% of 330,000 active. AID 485341; further: nearly all actives have a fitted effect of over 20% in size
# Target sequence (P00811 whole entry, looked up): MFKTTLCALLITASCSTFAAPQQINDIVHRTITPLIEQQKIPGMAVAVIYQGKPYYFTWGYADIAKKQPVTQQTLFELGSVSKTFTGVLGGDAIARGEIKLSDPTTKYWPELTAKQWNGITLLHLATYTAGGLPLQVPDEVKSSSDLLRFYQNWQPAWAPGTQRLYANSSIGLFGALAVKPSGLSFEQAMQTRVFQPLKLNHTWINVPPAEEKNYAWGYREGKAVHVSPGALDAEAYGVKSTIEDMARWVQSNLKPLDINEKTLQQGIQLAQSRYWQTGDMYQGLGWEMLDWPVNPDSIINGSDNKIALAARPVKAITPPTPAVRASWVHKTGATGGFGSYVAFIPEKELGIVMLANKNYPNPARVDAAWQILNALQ
#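 AmpC (5.3 nM in the dispensed reagent) in 20 mM phosphate pH 7.0 with 0.01% (detergent screen) or 0.0001% Triton X-100 was preincubated with compounds for 15 min at room temperature. Nitrocefin was then added from an 800 uM solution, and hydrolysis was followed at 480 nm.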
# FMDV antiviral: foot and mouth disease virus antiviral activity | Potency, µM (series often up to 57.9 µM), actives largely listed as inhibitors | AID 1159524 | 1.2% of 410,000 active | FMDV antiviral cell-based qHTS; calls by dose curve; tested in HEK293T cells; further: read-out not given here; nearly all actives have a fitted effect of over 45% in size
# Sm TGR block: S. mansoni TGR enzyme inhibition. Q962Y6. purified TGR, DTNB reduction, TNB absorbance 405 nm. Potency, µM (titrated, usually from 114 µM), actives largely listed as inhibitors. 3% of 360,000 active. AID 485364; further: nearly all actives have a fitted effect of over 60% in size
#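 First, TGR (20 nM dispensed) and NADPH were mixed with compound. Second, a 15 min room-temperature incubation followed. Third, further NADPH and then DTNB were added to start the reaction. Finally, TNB absorbance was monitored kinetically.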
# AMA1 RON2 block: AMA1-RON2 (P. falciparum) interaction inhibition; AlphaScreen AMA1-biotinylated RON2 peptide binding; Potency, µM (highest dose often 58.2 µM), most hits filed as inhibitors; 0.2% of 360,000 active; AID 720542; further: nearly all actives have a fitted effect of over 45% in size
#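 AMA1 (3D7) with his tag at 25 nM final met compounds first, then biotinylated RON2 peptide at 25 nM; detection used donor plus acceptor beads, 10 µg/mL apiece, read by AlphaScreen after 30 min at room temperature.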
# AmpC inh detg: AmpC beta-lactamase inhibition with detergent present | P00811 | AmpC hydrolysis of nitrocefin, absorbance 480 nm, 0.01% Triton | Potency, µM (titrated, usually from 114 µM), actives largely listed as inhibitors | 0.041% of 370,000 active; further: nearly all actives have a fitted effect of over 25% in size
#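 AmpC (5.3 nM in the dispensed reagent) in 20 mM phosphate pH 7.0 with 0.01% (detergent screen) or 0.0001% Triton X-100 was preincubated with compounds for 15 min at room temperature. Nitrocefin was then added from an 800 uM solution, and hydrolysis was followed at 480 nm.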
# A number is an active result; i = inactive; ? = inconclusive; nt = no result given; ! = repeats disagree; [ ] = another dose, or the depositor's remark. Unless noted, the call rests on the fitted dose curve; in most records, active means well fitted curve in the direction sought with a large enough effect; inconclusive means small, poorly fitted or top-dose-only effect, or another doubt; inactive means no such curve, though single readings can be large; an effect the other way counts as inactive or inconclusive.
SMILES,AmpC no deterg,FMDV antiviral,Sm TGR block,AMA1 RON2 block,AmpC inh detg
COc1ccc(C(=O)NC(=S)NC(C)C)cc1Br,i,i,16µM,i,i
O=C(CCCc1ccccc1)Nc1ccnn1C1CCN(Cc2ccccc2F)CC1,i,i,i,i,i
O=C(CSc1nnc(-c2cc3ccccc3cc2O)n1Cc1ccco1)c1ccc(F)cc1,i,i,i,i,i
CCCc1nc(SCc2cccnc2)c2c(=O)n(C)c(=O)n(C)c2n1,39.8µM,?,i,i,i
O=c1c(Cl)c(Cl)cnn1Cc1nnc(-c2ccc(Cl)cc2)o1,i,?,4.47µM,i,i
COc1ccc(N2CSC3=C(C#N)C(c4cc(OC)c(OC)cc4OC)CC(=O)N3C2)c(OC)c1 (centres undefined),i,i,6.31µM,i,i
CCOC(=O)c1ccc(NC(=S)NCc2ccco2)cc1,i,i,11µM,i,i
COCC(=O)N(CCc1ccc(OC)c(OC)c1)Cc1cc2cc(C)ccc2nc1Cl,i,?,i,i,i
O=C(NNC(=O)c1ccccc1O)c1ccc(-c2ccc([N+](=O)[O-])cc2)o1,i,i,i,i,i
COc1cc(NS(=O)(=O)c2ccc(NC(=S)NC(=O)/C=C/c3ccco3)cc2)ncn1,i,i,40µM,?,i
O=C(C1=C[C@H](c2ccccc2)C[C@H](OCc2ccc(CO)cc2)O1)N1CCN(Cc2ccccc2)CC1,i,i,28µM,i,i
Cc1cc(N2CCOCC2)nc2ccc(NC(=S)NC(C)C)cc12,i,i,i,i,i
CN(C)CC#CCC(O)(c1ccccc1)c1ccccc1,i,i,i,i,i
Cn1ccnc1Sc1cc(Cl)ccc1[N+](=O)[O-],i,i,i,i,?
COc1ccc(S(=O)(=O)N2CCN(Cc3ccc4c(c3)OCO4)CC2)cc1OC,nt,i,i,nt,i
Cc1ccc(-n2c(O)c(C=NCc3ccco3)c(=O)[nH]c2=S)cc1C,i,i,10µM,i,i
CCNc1ccc(Br)cc(C(=O)/C=C/c2ccc(Cl)cc2Cl)c1=O,i,?,2.24µM,i,i
O=C(Nc1nc(-c2ccccc2)cs1)C1CCCN(S(=O)(=O)c2ccccc2)C1 (centres undefined),i,10µM,i[11.4 µM],i,i
Cc1cccc(-n2ncc3c(N4CCCC(C)C4)ncnc32)c1 (centres undefined),nt,25µM,i,nt,i
COc1cccc(C(NC(C)=O)c2nc(-c3ccc(F)c(Cl)c3)cs2)c1 (centres undefined),nt,i,nt,i,nt
COc1cc(O)oc1C=Nc1ccc(Cl)cc1,i,i,i,i,i
O=C(Cn1c(=O)n(Cc2ccc3c(c2)OCO3)c(=O)c2ccccc21)Nc1cccc(Cl)c1,nt,i,i,nt,i
Cc1ccc(N2C(=O)CC(Sc3ccccc3C(=O)O)C2=O)cc1C (centres undefined),i,i,3.98µM,i,i
CC1(C)O[C@H]2[C@@H](O1)[C@@H](C(=O)Nc1ccccc1O)O[C@@H]1OC(C)(C)O[C@@H]12,nt,i,i,nt,i
COc1ccc(CCNC(=O)CC(c2ccccc2)c2cc(C)ccc2O)cc1OC (centres undefined),i,18µM,i,i,i
SMILES,AmpC no deterg,FMDV antiviral,Sm TGR block,AMA1 RON2 block,AmpC inh detg
CC(C)N(CC#CC(O)(c1ccccc1)c1ccccc1)C(C)C,i,i,39.8µM,i,i
COc1ccc(Br)cc1/C=c1\sc2nc(-c3ccco3)nn2c1=O,i,i,12.6µM,i,i
Cc1nn2c(N3CCN(C(=O)c4ccco4)CC3)cc(C(C)(C)C)nc2c1-c1ccccc1,i,14µM,i,i,i
N#Cc1c(NC(=O)/C=C/c2ccco2)sc2c1CCCC2,i,i,20µM,i,i
O=C(/C=C/c1ccccc1)Nc1sc2c(c1C(=O)O)CCC2,i,i,?,i,i
C/C=C\C=C/C(=O)Nc1cccc(C2=NOC3(C2)C[C@H](C(N)=O)N(C(=O)Cc2ccc([N+](=O)[O-])cc2)C3)c1 (some centres undefined),i,i,1.12µM,i,i
O=[N+]([O-])c1ccc(S(=O)Cc2ccccc2)c([N+](=O)[O-])c1 (centres undefined),nt,14.1µM,nt,i,nt
COc1ccccc1CN1CC2(CCN(C(=O)c3cccc(F)c3)CC2)C1,nt,i,nt,nt,nt
COc1cc(OC)c2cc(C(=O)N/N=C/c3cccc(OC)c3O)[nH]c2c1,0.398µM,i,i,i,i
O=C1NC[C@@H](CCCCN2C[C@H](Cc3ccc(O)cc3)N(CCC3CCCCC3)C(=O)C2=O)N(CCc2ccc(O)cc2)C1=O,nt,i,nt,i,nt
O=C1C(NS(=O)(=O)c2ccc(Cl)cc2)=C(N2CCCCC2)C(=O)c2ccccc21,i,i,?,11.2µM,i
CCn1ccc2cc(S(=O)(=O)N3CCC(C(=O)NCc4ccc(OC(C)C)cc4)CC3)ccc21,nt,i,i,nt,i
CC1CCCCC1NC(=O)Cn1ncc2ccccc21 (centres undefined),3.2µM,i,i,i,?
CC1(C)CC(=O)/C(=C\c2cccc([N+](=O)[O-])c2)C(C)(C)N1,i,?,?,i,i
O=c1c2c3c(sc2nnn1Cc1ccc(F)cc1)CCCC3,nt,i,i,nt,i
COc1cc(-c2cc(C)c3cccc(OC)c3n2)cc2c1OCCN(C(=O)CCn1ccc(C)n1)C2,nt,i,nt,nt,nt
CN(C)CCN(C(=O)CCS(=O)(=O)c1ccccc1)c1nc2cc3c(cc2s1)OCO3,i,i,?,i,i
CC(C)CCNC(=O)Cn1cc2c(n1)CCCCC2,45µM,i,i,i,?
COc1cc(NC(=O)C2CCCN(S(=O)(=O)c3ccc4c(c3)oc(=O)n4C)C2)c(C(=O)O)cc1OC (centres undefined),nt,i,i,nt,i
Cc1ncc2c(c1CNC(=O)c1ccc3c(c1)OCO3)CCN(C(=O)c1cn3ccccc3n1)C2,nt,i,nt,nt,nt
Cc1cc(C)cc(C(=O)n2nc(C)c(S(=O)(=O)N3CCCCCC3)c2C)c1,nt,i,i,nt,i
O=C(CBr)Nc1c2c(nn1-c1ccccc1)CSC2,i,i,35µM,i,i
COC(=O)C1=C(C)NC(C)=C(C(=O)OCC(C)C)C1c1ccccc1[N+](=O)[O-] (centres undefined),nt,?,nt,14.1µM,nt
Cc1csc(C(=O)O)c1NC(=O)c1ccc(F)cc1,i,i,89.1µM,i,i
CC(C)(C)C(=O)Nc1ccc(-c2nc3ccccc3s2)cc1,nt,4.5µM,i,nt,i
COc1ccc(/C=C/C(=O)c2ccc(OC)cc2OC)cc1,i,i,i,i,i
